Laboratory results: the supplement of paper PMC12340641
Counter-ions that a name gives are not always drawn.

What was measured:
[1] = molecular target: IKZF1 (dCK*-IKZF1 fusion in HEK293FT) (UniProt Q13422); assay: inhibition of IKZF1 HTRF signal (DMSO = 0%, pomalidomide 10 uM = 100%); higher = lower IKZF1 protein level; conditions: compound concentration: 5 uM, overnight (~20 h)
Method in brief: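 Compound was tested at 5 μM in single wells on HEK293FT cells (2000/well, 384-well) stably carrying an IKZF1 fusion, overnight at 37 °C. Total IKZF1 was measured in lysates with a commercial HTRF antibody kit as the background-subtracted 665/620 nm time-resolved FRET ratio. The reported figure is percent inhibition of IKZF1 signal, scaled per plate between vehicle and a reference degrader. The vehicle anchor was 0% and the degrader anchor 100%.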

HEK293FT dCK*-only = assay: relative growth in counter assay (no AraC = 100%, AraC + DMSO = 0%); higher = more growth rescue independent of IKZF1; conditions: compound concentration: 5 uM; AraC concentration: 0.3 uM; overnight pretreatment + 4 days AraC
Method in brief: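 For this counter assay, relative growth was normalised on each plate to two kinds of reference wells. HEK293FT cells expressing only an engineered kinase construct (300/well, 384-well) were treated with 5 μM compound 2 h after seeding, then after overnight at 37 °C with a nucleoside suicide substrate at 0.3 μM plus medium for 4 days. On day 5, Hoechst 33342-stained nuclei were counted by imaging, taking wells without suicide substrate as 100% and substrate plus vehicle as 0%.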

HEK293FT dCK*-IKZF1 = assay: relative growth recovery (pomalidomide 10 uM = 100%, DMSO = 0%); higher = more growth rescue (IKZF1 fusion degradation); conditions: compound concentration: 5 uM; AraC concentration: 0.3 uM; overnight pretreatment + 4 days AraC
Method in brief: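 HEK293FT cells stably expressing an engineered deoxycytidine kinase–IKZF1 fusion were seeded at 300 per well in 384-well plates and given 5 μM compound 2 h later. After overnight incubation at 37 °C, a nucleoside suicide substrate at 0.3 μM was added with medium for 4 days, and on day 5 Hoechst 33342-stained nuclei were counted by whole-well imaging. Growth recovery was normalised per plate between a reference degrader and vehicle, set to 100% and 0% respectively, and the values are means of duplicates run on different days.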

Chain of IKZF1 (dCK*-IKZF1 fusion in HEK293FT) (Q13422 whole entry, looked up, the tested form may be a part): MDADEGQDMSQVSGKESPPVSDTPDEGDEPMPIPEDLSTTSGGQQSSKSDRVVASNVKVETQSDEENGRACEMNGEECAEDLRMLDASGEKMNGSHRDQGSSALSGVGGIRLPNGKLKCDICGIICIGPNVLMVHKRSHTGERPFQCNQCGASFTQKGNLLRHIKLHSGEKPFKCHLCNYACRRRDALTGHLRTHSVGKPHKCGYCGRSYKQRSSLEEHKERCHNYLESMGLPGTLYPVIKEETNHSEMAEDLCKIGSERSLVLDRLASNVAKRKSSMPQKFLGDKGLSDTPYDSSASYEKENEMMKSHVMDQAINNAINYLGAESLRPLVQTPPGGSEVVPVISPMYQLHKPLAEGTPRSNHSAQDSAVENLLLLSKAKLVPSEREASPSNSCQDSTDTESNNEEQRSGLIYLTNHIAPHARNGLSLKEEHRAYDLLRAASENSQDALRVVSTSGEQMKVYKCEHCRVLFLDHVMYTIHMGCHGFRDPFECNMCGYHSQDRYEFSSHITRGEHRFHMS

| SMILES | inhibition of IKZF1 HTRF signal [1] [%] | relative growth in counter assay (HEK293FT dCK*-only) [%] | relative growth recovery (HEK293FT dCK*-IKZF1) [%] |
| --- | --- | --- | --- |
| CC(C)c1ccc(-c2cc(=O)c3ccccc3o2)cc1 | -25.6 | -5.2 | 0.225 |
| CSCC1CN(/N=C/c2ccc([N+](=O)[O-])o2)C(=O)O1 (centres undefined) [Nifuratel] | -39.4 | -3.74 | -1.79 |
| Cc1coc2c1C(=O)C(=O)c1c-2ccc2c(C)cccc12 [Tanshinone I] | -2.3 | -6.51 | -3.83 |
| CC(CCc1ccc(O)cc1)NCCc1ccc(O)c(O)c1 (centres undefined) [Dobutamine (hydrochloride)] | -39.6 | -8.05 | -1.22 |
| Oc1ccc(/C=C/c2cc(O)cc(O)c2)cc1 [Resveratrol] | -25.5 | 5.43 | 2.06 |
| CSc1nc2cc(Cl)c(Oc3cccc(Cl)c3Cl)cc2[nH]1 | -43 | 2.75 | 0.015 |
| CC(C)(C)c1ccc(-c2nc3ccccc3[nH]2)cc1 | -0.19 | 3.59 | 11.5 |
| CC(C)(C)CC(C)(C)c1ccc(OCCOCC[N+](C)(C)Cc2ccccc2)cc1 | 16 | -7.09 | -0.695 |
| Nc1ncn([C@H]2C[C@H](O)[C@@H](CO)O2)c(=O)n1 [Decitabine] | 12 | -31.4 | -11.4 |
| N#CC(c1ccccc1)(c1ccccc1)c1ccccc1Cl | -37.8 | 1.13 | -0.3 |
| CC(=O)N(O)[C@@H]1c2cc(C#N)ccc2OC(C)(C)[C@H]1O | 13.4 | -4.7 | -2.73 |
| CC[C@H](C)[C@H]1O[C@]2(CC[C@@H]1C)C[C@@H]1C[C@@H](C/C=C(\C)[C@@H](O[C@H]3C[C@H](OC)[C@@H](O[C@H]4C[C@H](OC)[C@@H](O)[C@H](C)O4)[C@H](C)O3)[C@@H](C)/C=C/C=C3\CO[C@@H]4[C@H](O)C(C)=CC(C(=O)O1)[C@]34O)O2 (some centres undefined) [Ivermectin] | -28.1 | -2.12 | 0.635 |
| CCOC(=O)C1=C(C)NC(C)=C(C(=O)OC)C1c1cccc([N+](=O)[O-])c1 (centres undefined) | -32.3 | -1.02 | 2.87 |
| CC(C)COCC(CN(Cc1ccccc1)c1ccccc1)N1CCCC1 (centres undefined) [bepridil] | 21.1 | -3.99 | -1.14 |
| C(=C\c1ccccc1)/CN1CCN(C(c2ccccc2)c2ccccc2)CC1 | -25.9 | -3.15 | 1.06 |
| COC(=O)/C=C/c1cc(O)ccc1O [erbstatin-analog] | -21.1 | -32.8 | -11.6 |
| NC(=O)c1ccc[n+]([C@@H]2O[C@H](COP(=O)(O)OP(=O)(O)OC[C@H]3O[C@@H](n4cnc5c(N)ncnc54)[C@H](O)[C@@H]3O)[C@@H](O)[C@H]2O)c1 | -23.1 | 5.09 | 1.08 |
| CCc1c2c(nc3ccc(OC(=O)N4CCC(N5CCCCC5)CC4)cc13)-c1cc3c(c(=O)n1C2)COC(=O)[C@]3(O)CC [irinotecan] | 41.6 | -35.4 | -13.9 |
